Experimental data published in PubChem BioAssay (Tox21).
Where “and” joins values, the source holds several entries; their conditions need not be identical. Identical values can stand only once. Records with an inconclusive call do not appear. Some structures have more than one record in an assay (separate samples or runs), and their calls can disagree. Calls of active or inactive are those of the source. Unless noted, the call rests on the fitted dose curve; in most records, active means well fitted curve in the direction sought with a large enough effect in the repeat runs; inconclusive means weak or mixed curves; inactive means no such curve, though single readings can be large; an effect the other way counts as inactive or inconclusive.

Columns and labels:
[1] = target: Luciferin 4-monooxygenase (Photinus pyralis) (UniProt P08659); assay: qHTS assay to identify small molecule inhibitors of firefly luciferase (AID 1224835); further: nearly all actives have a fitted effect of over 25% in size; further: potency means the concentration at half of the fitted maximal effect
In short: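 Biochemical qHTS: compounds run as interplate titrations against purified firefly enzyme, with D-luciferin and ATP each at its KM concentration. Light output recorded by CCD imaging.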

[2] = qHTS assay to identify small molecule agonists of the constitutive androstane receptor (CAR) signaling pathway - cell viability counter screen (AID 1224836); further: nearly all actives have a fitted effect of over 45% in size; further: potency means the concentration at half of the fitted maximal effect
In short: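 Compound titrations (15 concentrations) went onto HepG2-CYP2B6-hCAR cells 4 h after seeding, alongside PK11195 at a final 0.75 uM; a 23 h, 37 C/5% CO2 incubation preceded CellTiter-Fluor viability measurement.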

[3] = qHTS assay to identify small molecule antagonists of the estrogen related receptor signaling pathway with the pleiotropic PPARgamma coactivator (PGC) from Tox21 10K library - cell viability counter screen (AID 1224840; active means well fitted cell-killing curve with a large enough effect in the repeat runs, not every such curve was filed as active; further: nearly all actives have a fitted effect of over 40% in size; further: potency means the concentration at half of the fitted maximal effect)
In short: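 Here the PGC/ERR cells serve as a cytotoxicity control: they are exposed to compounds for 17.5 hours at 37 C, and live-cell signal is quantified using CellTiter-Fluor fluorescence.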

[4] = qHTS assay to identify small molecule antagonists of the estrogen related receptor signaling pathway with the pleiotropic PPARgamma coactivator (PGC) from Tox21 10K library (AID 1224841; call rule not given here; further: actives are mostly falling curves and most rising ones were filed inactive; nearly all actives have a fitted effect of over 50% in size; further: potency means the concentration at half of the fitted maximal effect)
In short: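 Each well held 2,000 PGC/ERR cells, pre-incubated six hours (37 C, 5% CO2). Test substances in DMSO were added by pin tool and left for 18 h at 37 C before luciferase detection by One-Glo.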

[5] = target: Thyrotropin receptor (Homo sapiens) (UniProt P16473); assay: qHTS assay to identify small molecule agonists of the thyroid stimulating hormone receptor (TSHR) signaling pathway (AID 1224843; calls by dose curve; further: nearly all actives have a fitted effect of over 45% in size; further: potency means the concentration at half of the fitted maximal effect)
In short: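 TSHR-HEK293 cells in agonist mode, 30 min room-temperature step, then cAMP measured by competitive HTRF (cAMP-d2 with anti-cAMP cryptate) after 1 h at room temperature. Tested at 15 concentrations in triplicate.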

[6] = qHTS assay to identify small molecule agonists of the hypoxia (HIF-1) signaling pathway - cell viability counter screen (AID 1224844; calls by dose curve; further: nearly all actives have a fitted effect of over 50% in size; further: potency means the concentration at half of the fitted maximal effect)
In short: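 Multiplexed with the HRE beta-lactamase assay, this viability read used CellTiter-Glo luminescence (30 min, RT) on HRE-bla ME-180 cells treated 17 hrs with compounds in 0.5% dialyzed FBS medium.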

[7] = qHTS assay to identify small molecule agonists of H2AX (AID 1224845; active means well fitted activation curve with a large enough effect in the signal ratio in the repeat runs, not every such curve was filed as active; the % refers to the signal ratio; further: potency means the concentration at half of the fitted maximal effect)
In short: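 Wild-type CHO-K1 cells, plated overnight, exposed 3hr at 37C to 15 concentrations (0.76% DMSO final). Lysed, then HTRF anti-pH2AX (S139) cryptate and anti-H2AX-d2 antibodies, 24 hr room temperature; 665/620 nm emission read.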

[8] = qHTS assay to identify small molecule agonists of the hypoxia (HIF-1) signaling pathway (AID 1224846; active means well fitted activation curve with a large enough effect in the signal ratio in the repeat runs, not every such curve was filed as active; the % refers to the signal ratio)
In short: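 Hypoxia-pathway activation was scored as increased beta-lactamase from an HRE-controlled reporter in ME-180 cells; plated at 2,000 cells per well with 0.5% dialyzed FBS, they were exposed 17 hrs to compounds and then given CCF4-AM.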

[9] = qHTS assay to identify small molecule agonists of H2AX - cell viability counter screen (AID 1224847; calls by dose curve; further: top concentration of the series differs between compounds; nearly all actives have a fitted effect of over 30% in size)
In short: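 Read-out: CellTiter-Glo luminescence, 30 min RT. Cells: wild-type CHO-K1, 1000/well, 10% FBS, plated overnight at 37C. Treatment: 15 concentrations, 3 hr, 37C, 0.76% DMSO.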

[10] = qHTS assay to identify small molecule antagonists of the estrogen related receptor (ERR) signaling pathway from Tox21 library (AID 1224848); further: nearly all actives have a fitted effect of over 50% in size; further: potency means the concentration at half of the fitted maximal effect
In short: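 ERR reporter cell line (from NTP) seeded 2,000 cells/well, rested 6 h at 37 C/5% CO2, then pin-dosed with compounds in DMSO. After 18 h at 37 C, ONE-Glo added; luminescence read after 30 min at room temperature.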

[11] = A CellTox Green Cytotoxicity Assay to monitor cytotoxicity in HEK293 cells - 0 hour (AID 1224869); further: nearly all actives have a fitted effect of over 50% in size; further: potency means the concentration at half of the fitted maximal effect
In short: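 Seeding of HEK293 cells together with cytotoxicity dye preceded a 5 h incubation at 37 C/5% CO2. Test compounds in DMSO were then added and fluorescence monitored across 40 h.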

[12] = qHTS RealTime-Glo MT Cell Viability Assay in HepG2 cells - 40 hour (AID 1224870); further: nearly all actives have a fitted effect of over 50% in size; further: potency means the concentration at half of the fitted maximal effect
In short: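 HepG2 cells (600/well) mixed with RealTime-Glo MT reagent, settled 5 h at 37 C/5% CO2 before compound addition. Nonlytic NanoLuc luminescence from viable-cell prosubstrate reduction read repeatedly during 40 h treatment at 37 C.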

[13] = qHTS assay to identify small molecule antagonists of the constitutive androstane receptor (CAR) signaling pathway - cell viability counter screen (AID 1224837); further: nearly all actives have a fitted effect of over 45% in size; further: potency means the concentration at half of the fitted maximal effect
In short: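 Using CellTiter-Fluor, viability is scored in HepG2 cells stably carrying hCAR and a 2.2kb CYP2B6 reporter after 23 hr compound exposure across 15 concentrations, with CITCO present at 50 nM.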

[14] = target: Nuclear receptor subfamily 1 group I member 3 (Homo sapiens) (UniProt Q14994); assay: qHTS assay to identify small molecule antagonists of the constitutive androstane receptor (CAR) signaling pathway (AID 1224838);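 further: HepG2 cells stably expressing hCAR with CYP2B6 luciferase reporter stimulated by CITCO; nearly all actives have a fitted effect of over 40% in size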; further: potency means the concentration at half of the fitted maximal effect
In short: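 Reporter luminescence was quantified after 24 h exposure of hCAR/CYP2B6-2.2kb double-stable HepG2 cells to compounds at 15 concentrations in the presence of 50 nM CITCO final.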

[15] = target: Nuclear receptor subfamily 1 group I member 3 (Homo sapiens) (UniProt Q14994); assay: qHTS assay to identify small molecule agonists of the constitutive androstane receptor (CAR) signaling pathway (AID 1224839); further: nearly all actives have a fitted effect of over 15% in size; further: potency means the concentration at half of the fitted maximal effect;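 on activation: HepG2 cells stably carrying human CAR and a CYP2B6 luciferase reporter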
In short: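 In this screen, CAR-driven CYP2B6 promoter activity is measured by luminescence in HepG2-CYP2B6-hCAR cells after 24 h with test compounds and 0.75 uM PK11195 (final concentration).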

[16] = qHTS assay to identify small molecule agonists of the estrogen related receptor signaling pathway with the pleiotropic PPARgamma coactivator (PGC) from Tox21 10K library (AID 1224842); further: nearly all actives have a fitted effect of over 15% in size
In short: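 PGC/ERR reporter cell line, 2,000 cells per well, incubated 6 h at 37 C before 23 nL compound in DMSO was added. After 18 h at 37 C, One-Glo luminescence read following 30 min at room temperature.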

[17] = qHTS assay to identify small molecule agonists of the estrogen related receptor (ERR) signaling pathway from Tox21 library (AID 1224849; calls by dose curve; further: nearly all actives have a fitted effect of over 15% in size); settings: ERR reporter cell line, ONE-Glo luciferase, 18 h
In short: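 Six hours post-seeding at 37 C/5% CO2, ERR cells receive DMSO-solubilised compounds; after 18 h at 37 C, ONE-Glo reagent is applied and luminescence recorded.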

[18] = qHTS RealTime-Glo MT Cell Viability Assay in HepG2 cells - 24 hour (AID 1224867); further: nearly all actives have a fitted effect of over 50% in size; further: potency means the concentration at half of the fitted maximal effect
In short: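 Viability was tracked continuously by NanoLuc luminescence from prosubstrate reduced by living HepG2 cells, at successive time points over 40 h of compound exposure. Cells with reagent were preincubated 5 h at 37 °C before compound addition.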

[19] = qHTS RealTime-Glo MT Cell Viability Assay in HEK293 cells - 32 hour (AID 1224868); further: nearly all actives have a fitted effect of over 50% in size; further: potency means the concentration at half of the fitted maximal effect
In short: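 Viability tracked continuously by luminescence as live cells reduce a prosubstrate for NanoLuc; HEK293 cells preincubated 5 h, compound-treated at 37 C, and read at 0, 8, 16, 24, 32 and 40 h.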
On the % scale 0 is the no-effect control and ±100 the full control effect.

Thyrotropin receptor (Homo sapiens), sequence (P16473 whole entry, looked up): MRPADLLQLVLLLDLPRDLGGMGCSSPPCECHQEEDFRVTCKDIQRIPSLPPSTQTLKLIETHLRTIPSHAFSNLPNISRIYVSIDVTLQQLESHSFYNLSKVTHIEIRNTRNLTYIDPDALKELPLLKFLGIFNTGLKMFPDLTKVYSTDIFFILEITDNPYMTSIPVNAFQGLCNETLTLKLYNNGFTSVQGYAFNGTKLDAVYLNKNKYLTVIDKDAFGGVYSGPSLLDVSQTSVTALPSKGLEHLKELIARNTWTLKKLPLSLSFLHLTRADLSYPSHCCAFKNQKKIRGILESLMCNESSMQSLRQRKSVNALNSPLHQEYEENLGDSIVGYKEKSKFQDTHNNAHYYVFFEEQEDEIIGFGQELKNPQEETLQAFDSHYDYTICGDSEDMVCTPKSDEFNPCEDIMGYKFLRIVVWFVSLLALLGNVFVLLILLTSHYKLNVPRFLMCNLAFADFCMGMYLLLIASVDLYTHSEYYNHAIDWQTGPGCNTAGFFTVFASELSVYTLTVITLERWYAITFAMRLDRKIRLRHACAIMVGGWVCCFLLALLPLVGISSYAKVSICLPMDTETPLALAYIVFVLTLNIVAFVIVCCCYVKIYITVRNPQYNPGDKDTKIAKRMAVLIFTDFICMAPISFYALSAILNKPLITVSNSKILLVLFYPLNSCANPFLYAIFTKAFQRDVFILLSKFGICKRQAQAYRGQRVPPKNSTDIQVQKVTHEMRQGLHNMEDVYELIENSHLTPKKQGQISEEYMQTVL
Nuclear receptor subfamily 1 group I member 3 (Homo sapiens), sequence (Q14994 whole entry, looked up): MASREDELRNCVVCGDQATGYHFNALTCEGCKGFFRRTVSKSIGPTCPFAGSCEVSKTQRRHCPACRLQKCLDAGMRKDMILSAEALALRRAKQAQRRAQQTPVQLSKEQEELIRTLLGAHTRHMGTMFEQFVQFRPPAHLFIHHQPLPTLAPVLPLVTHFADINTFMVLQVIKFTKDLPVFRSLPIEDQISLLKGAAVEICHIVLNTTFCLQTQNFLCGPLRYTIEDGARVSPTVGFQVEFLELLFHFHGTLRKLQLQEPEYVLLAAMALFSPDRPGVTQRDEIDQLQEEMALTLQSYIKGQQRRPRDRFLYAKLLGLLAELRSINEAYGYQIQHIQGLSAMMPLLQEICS
Luciferin 4-monooxygenase (Photinus pyralis), sequence (P08659 whole entry, looked up): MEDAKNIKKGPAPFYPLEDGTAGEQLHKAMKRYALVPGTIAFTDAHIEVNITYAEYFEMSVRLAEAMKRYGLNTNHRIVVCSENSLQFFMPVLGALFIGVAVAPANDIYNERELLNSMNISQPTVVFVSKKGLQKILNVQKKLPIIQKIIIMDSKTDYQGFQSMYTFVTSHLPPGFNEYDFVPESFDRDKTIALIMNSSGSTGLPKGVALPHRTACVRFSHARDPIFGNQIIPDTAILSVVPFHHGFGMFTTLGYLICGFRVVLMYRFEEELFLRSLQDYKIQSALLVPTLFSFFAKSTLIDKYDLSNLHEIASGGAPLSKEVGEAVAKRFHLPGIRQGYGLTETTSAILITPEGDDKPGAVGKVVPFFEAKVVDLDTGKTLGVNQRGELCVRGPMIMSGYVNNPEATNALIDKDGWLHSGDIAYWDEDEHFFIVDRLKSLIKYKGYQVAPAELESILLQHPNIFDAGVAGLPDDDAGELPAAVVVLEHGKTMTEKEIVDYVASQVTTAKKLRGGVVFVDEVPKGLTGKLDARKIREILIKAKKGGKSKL

NC(=Nc1ccccc1)Nc1ccccc1
active: Potency [2] 3.86 µM
inactive: Potency [1] | Potency [3] | Potency [4] | Potency [5] | Potency [6] | Potency [7] | Potency [8] | Potency [9] | Potency [10] | Potency [11] | Potency [12]

CCOc1ccc2c(c1)C(C)=CC(C)(C)N2
inactive: Potency [2] | Potency [13] | Potency [14] | Potency [3] | Potency [4] | Potency [16] | Potency [5] | Potency [7] | Potency [9] | Potency [10] | activity change, positive = activation ([17]; at 92.4 µM (top of the series)) 1.57% and 2.85% | Potency [18] | Potency [19] | Potency [11] | Potency [12]
active: Potency [1] 56.1 µM and 63.3 µM | Potency [15] 27.2 µM and 27.3 µM

C/C=C/c1ccc(OCC)c(O)c1
inactive: Potency [13] | Potency [14] | Potency [15] | Potency [3] | Potency [5] | Potency [7] | Potency [8] | Potency [9] | Potency [18] | Potency [19] | Potency [11] | Potency [12]
active: Potency [1] 31.7 µM and 35.6 µM

Cc1cc(Cc2cc(C)cc(C(C)(C)C)c2O)c(O)c(C(C)(C)C)c1
43.5 µM (active) and inactive: Potency [5]
active: Potency [2] 61.4 µM | Potency [14] 19.4 µM and 43.3 µM | Potency [3] 48.8 µM and 43.3 µM | Potency [4] 48.8 µM and 30.6 µM | Potency [6] 9.82 µM and 9.77 µM | Potency [7] 56.9 µM and 45 µM | Potency [10] 27.4 µM and 30.6 µM | Potency [18] 49.2 µM and 43.6 µM | Potency [19] 9.82 µM and 15.5 µM | Potency [12] 55.2 µM and 49 µM
inactive: Potency [1] | Potency [15] | Potency [16] | activity change, positive = activation ([17]; at 92.4 µM (top of the series)) -73.5% and -62.7% | Potency [11]

CCN(CC)C(=S)SSC(=S)N(CC)CC
active: Potency [1] 8.94 µM and 6.48 µM and 8.71 µM | Potency [13] 273 nM and 249 nM and 211 nM | Potency [14] 273 nM and 78.8 nM and 298 nM | Potency [3] 193 nM and 44.3 nM and 266 nM | Potency [4] 243 nM and 366 nM | Potency [10] 243 nM and 55.8 nM and 298 nM | Potency [19] 174 nM and 89.1 nM and 13.4 µM | Potency [12] 100 nM
inactive: Potency [15] | Potency [16] | activity change, positive = activation ([17]; at 42.5 µM (top of the series)) -68.2% | activity change, positive = activation ([17]; at 92.4 µM (top of the series)) -75.7% and -76.4% | Potency [11]
355 nM (active) and inactive: Potency [6]

CN(C)c1ccc(C(=C2C=CC(=[N+](C)C)C=C2)c2ccccc2)cc1
inactive: Potency [15] | Potency [16] | activity change, positive = activation ([17]; at 42.5 µM (top of the series)) -66.6% and -76.7% and -71.5% | activity change, positive = activation ([17]; at 92.4 µM (top of the series)) -71.3% | Potency [11]
active: Potency [2] 11.9 µM [middle of 4 runs] | Potency [14] 4.73 µM [middle of 4 runs] | Potency [3] 3.44 µM and 6.68 µM and 4.73 µM | Potency [6] 11 µM and 5.35 µM | Potency [10] 596 nM [middle of 4 runs] | Potency [18] 11 µM and 8.49 µM and 7.56 µM | Potency [19] 2.13 µM [middle of 4 runs]

Oc1c(Cl)cc(Cl)cc1Sc1cc(Cl)cc(Cl)c1O
active: Potency [14] 17.3 µM and 62.1 µM | Potency [19] 19.5 µM and 15.5 µM
inactive and 27.5 µM (active): Potency [11]
inactive: Potency [1] | Potency [15] | Potency [16] | Potency [5] | Potency [7] | activity change, positive = activation ([17]; at 42.5 µM (top of the series)) -52.3% | activity change, positive = activation ([17]; at 92.4 µM (top of the series)) -60.8% and -52.2% and -57.2% | Potency [18] | Potency [12]

Nc1cc(S(=O)(=O)O)cc2cc(S(=O)(=O)O)cc(O)c12
inactive: Potency [13] | Potency [18] | Potency [11] | Potency [12]
active: Potency [1] 31.7 µM
